Data from PubChem BioAssay.
Inconclusive results are not listed. For some of these results: Results with a measured potency or affinity are listed apart. Calls of active or inactive are those of the source. Rule as the data show it, unless noted: active = inhibition above about 80%; inactive = the rest.

Assays:
[1] = polyglutamine-triggered caspase-3 activation inhibitors, cell-based (AID 1583); conditions: polyglutamine-induced caspase-3 activation, cell assay; stronger effect = higher value;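 tested at 10 µM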
[2] = suppressors of polyQ aggregation in yeast, 75Q-TubU reporter (AID 1593); conditions: Yeast 75Q polyglutamine aggregation reporter
[3] = rescue of polyQ-huntingtin neuronal dysfunction in worms, whole organism, C. elegans mechanosensory neurons, N-terminal huntingtin (AID 1599); conditions: touch response, stronger effect = higher value
[4] = inhibitors of mitochondrial cytochrome c release, biochemical, purified mitochondria (AID 1603); conditions: stronger effect = lower value;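 also: mouse liver mitochondria challenged with calcium chloride; signal normalized to the plate average as 100%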
[5] = inhibitors of polyQ protein aggregation (AID 1604); conditions: polyglutamine-induced protein aggregation inhibition assay; stronger effect = higher value; tested at 2.5 µM
[6] = enhancers of glutamate uptake in motor neurons, MN-1 cell line (AID 1612); conditions: MN-1 motor neuron cells, stronger effect = higher value;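 also: tested at 1 µM final; 0% = mean of DMSO vehicle wells on each plate; positive means more glutamate uptake than control and negative means less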
[7] = reducers of polyQ inclusions in PC12 cells, cell-based, NGF-treated PC12, GFPQ80 (AID 1614); conditions: PC12 NGF-treated GFP-polyQ80 inclusion reduction;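 also: lower means fewer inclusions and 0 means no inclusions at all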
[8] = suppressors of polyglutamine aggregation in yeast, 75Q-TubH (AID 1616); conditions: S. cerevisiae 75Q-TubH polyglutamine aggregation suppression; stronger effect = higher value
[9] = target: Huntingtin (Homo sapiens) (UniProt P42858); assay: inhibitors of mutant Htt aggregation in vitro, dose response, QA1 (AID 1584); conditions: in vitro mutant huntingtin aggregation assay; confirmation test; at 10 µM; stronger effect = lower value
[10] = protection against mutant huntingtin cytotoxicity, PC12 cells, LDH release (AID 1610); conditions: PC12 mutant huntingtin toxicity, final LDH at 4 uM, stronger effect = lower value
[11] = circadian clock period modulators, cell-based, LOPAC library, luminescence reporter (AID 2774; call rule not given here;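 also: values are relative to mean of DMSO wells on each plate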); conditions: circadian reporter cells, at 7 µM, actives lie on both sides
[12] = viability rescue of complex I mutant cybrids, primary screen, cell-based, galactose medium, ATP luminescence (AID 1645843;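 active = z-score of at least 1.8 in each of two replicates, scored against plate mean and spread of sample wells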;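 also: positive z means more ATP and so rescue of galactose-driven cybrid death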); conditions: complex I mutant cybrid cells, 72 h, stronger effect = higher value
[13] = LFS_MB_P medulloblastoma growth inhibition, cell-based, chromothripsis tumors, cisplatin or BGB combos (AID 1671449); conditions: LFS_MB_P medulloblastoma cells;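 also: cells exposed for 96 hours; 0% = vehicle DMSO and 100% = killing by high DMSO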
[14] = HDN33 neuroblastoma growth inhibition, cell-based, chromothripsis tumors, cisplatin or BGB combos (AID 1671450); conditions: HDN33 neuroblastoma cells, stronger effect = higher value;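 also: cells exposed to compound for four days; 0% = vehicle DMSO and 100% = cell killing by high DMSO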
[15] = ICB984 medulloblastoma cell growth inhibition, synergistic combos for chromothripsis tumors, cisplatin or BGB combos (AID 1671451; call rule not given here;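 also: cells exposed for 96 hours before readout; 0% = vehicle DMSO and 100% = killing by high DMSO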); conditions: ICB984 medulloblastoma cells, drug combinations, stronger effect = higher value
[16] = LFS_MB_1R medulloblastoma cell growth inhibition, synergistic combos for chromothripsis tumors, cisplatin or BGB combos (AID 1671452); conditions: LFS_MB_1R medulloblastoma cells, stronger effect = higher value;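 also: cells exposed for 96 hours before readout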
[17] = HTB85 osteosarcoma cell growth inhibition, synergistic combos for chromothripsis tumors, BGB or cisplatin IC20 combos (AID 1671453); conditions: HTB85 osteosarcoma cells, drug combinations, stronger effect = higher value;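 also: cells exposed for 96 hours before readout; 0% = vehicle DMSO and 100% = high DMSO killing control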
[18] = CRL2098 osteosarcoma cell growth inhibition, synergistic combos for chromothripsis tumors, BGB or cisplatin IC20 combos (AID 1671454); conditions: CRL2098 osteosarcoma cells, drug combinations, stronger effect = higher value;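 also: cells exposed for 96 h before readout; 0% = vehicle DMSO and 100% = killing by high DMSO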
[19] = HD-MB03 medulloblastoma cell growth inhibition, synergistic combos for chromothripsis tumors, BGB or cisplatin IC20 combos (AID 1671455; in the data active = inhibition above about 83%;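 also: 0% = vehicle DMSO and 100% = high DMSO as cytotoxic control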); conditions: HD-MB03 medulloblastoma cells, stronger effect = higher value
[20] = UWB1.289 ovarian carcinoma cell growth inhibition, synergistic combos for chromothripsis tumors, BGB or cisplatin combos (AID 1671456); conditions: UWB1.289 ovarian carcinoma cells, stronger effect = higher value;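 also: cells exposed to compound for four days; 0% = vehicle DMSO and 100% = killing by high DMSO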
[21] = LFS_MB_2R medulloblastoma cell growth inhibition, synergistic combos for chromothripsis tumors, cisplatin combos (AID 1671457); conditions: LFS_MB_2R medulloblastoma cells, stronger effect = higher value;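 also: cells exposed to compound for four days before readout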
[22] = MDA-MB-436 breast carcinoma cell growth inhibition, synergistic combos for chromothripsis tumors, BGB or cisplatin combos (AID 1671458; call rule not given here;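 also: cells exposed for 96 hours; 0% = vehicle DMSO and 100% = killing by high DMSO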); conditions: MDA-MB-436 breast carcinoma growth inhibition, drug combinations, stronger effect = higher value
[23] = UWB1.289_BRCA1 ovarian cancer growth, cell-based, BGB or cisplatin combinations (AID 1671459); conditions: UWB1.289 BRCA1 ovarian carcinoma, drug combinations, stronger effect = higher value
[24] = human astrocyte viability loss, single and combined drugs, cytotoxicity control for chromothriptic childhood tumor combination screen, cell-based, BGB or cisplatin IC20 combos (AID 1671460); conditions: Human astrocytes, drug combinations, stronger effect = higher value;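 also: cells exposed to compounds for 96 hours before viability readout; 0% = vehicle and 100% = killing control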
[25] = growth inhibition of BT084 medulloblastoma cells, cell-based, ICGC_MB145, cisplatin and BGB IC40 combos (AID 1671461); conditions: drug combinations, stronger effect = higher value;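 also: cells exposed to drugs for 96 hours; 0% = vehicle DMSO and 100% = high DMSO full killing control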
[26] = growth inhibition of RCMB18 medulloblastoma cells, cell-based, cisplatin and BGB IC40 combos (AID 1671462); conditions: stronger effect = higher value;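 also: cells exposed to compound for four days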
[27] = growth inhibition of CRL1545 osteosarcoma cells, cell-based, cisplatin and BGB IC20 combos (AID 1671464); conditions: stronger effect = higher value;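 also: cells exposed to compound for 96 hours before readout; 0% = vehicle DMSO and 100% = high DMSO killing control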
[28] = measured here: combination with BGB IC40, at 0.05 µM
[29] = measured here: with BGB IC20 combination, at 0.5 µM
[30] = measured here: with cisplatin IC20 combination, at 0.5 µM
[31] = measured here: combination with cisplatin, at 0.5 µM
[32] = measured here: combination with cisplatin, at 5 µM

Sequence of Huntingtin (Homo sapiens) (P42858 whole entry, looked up): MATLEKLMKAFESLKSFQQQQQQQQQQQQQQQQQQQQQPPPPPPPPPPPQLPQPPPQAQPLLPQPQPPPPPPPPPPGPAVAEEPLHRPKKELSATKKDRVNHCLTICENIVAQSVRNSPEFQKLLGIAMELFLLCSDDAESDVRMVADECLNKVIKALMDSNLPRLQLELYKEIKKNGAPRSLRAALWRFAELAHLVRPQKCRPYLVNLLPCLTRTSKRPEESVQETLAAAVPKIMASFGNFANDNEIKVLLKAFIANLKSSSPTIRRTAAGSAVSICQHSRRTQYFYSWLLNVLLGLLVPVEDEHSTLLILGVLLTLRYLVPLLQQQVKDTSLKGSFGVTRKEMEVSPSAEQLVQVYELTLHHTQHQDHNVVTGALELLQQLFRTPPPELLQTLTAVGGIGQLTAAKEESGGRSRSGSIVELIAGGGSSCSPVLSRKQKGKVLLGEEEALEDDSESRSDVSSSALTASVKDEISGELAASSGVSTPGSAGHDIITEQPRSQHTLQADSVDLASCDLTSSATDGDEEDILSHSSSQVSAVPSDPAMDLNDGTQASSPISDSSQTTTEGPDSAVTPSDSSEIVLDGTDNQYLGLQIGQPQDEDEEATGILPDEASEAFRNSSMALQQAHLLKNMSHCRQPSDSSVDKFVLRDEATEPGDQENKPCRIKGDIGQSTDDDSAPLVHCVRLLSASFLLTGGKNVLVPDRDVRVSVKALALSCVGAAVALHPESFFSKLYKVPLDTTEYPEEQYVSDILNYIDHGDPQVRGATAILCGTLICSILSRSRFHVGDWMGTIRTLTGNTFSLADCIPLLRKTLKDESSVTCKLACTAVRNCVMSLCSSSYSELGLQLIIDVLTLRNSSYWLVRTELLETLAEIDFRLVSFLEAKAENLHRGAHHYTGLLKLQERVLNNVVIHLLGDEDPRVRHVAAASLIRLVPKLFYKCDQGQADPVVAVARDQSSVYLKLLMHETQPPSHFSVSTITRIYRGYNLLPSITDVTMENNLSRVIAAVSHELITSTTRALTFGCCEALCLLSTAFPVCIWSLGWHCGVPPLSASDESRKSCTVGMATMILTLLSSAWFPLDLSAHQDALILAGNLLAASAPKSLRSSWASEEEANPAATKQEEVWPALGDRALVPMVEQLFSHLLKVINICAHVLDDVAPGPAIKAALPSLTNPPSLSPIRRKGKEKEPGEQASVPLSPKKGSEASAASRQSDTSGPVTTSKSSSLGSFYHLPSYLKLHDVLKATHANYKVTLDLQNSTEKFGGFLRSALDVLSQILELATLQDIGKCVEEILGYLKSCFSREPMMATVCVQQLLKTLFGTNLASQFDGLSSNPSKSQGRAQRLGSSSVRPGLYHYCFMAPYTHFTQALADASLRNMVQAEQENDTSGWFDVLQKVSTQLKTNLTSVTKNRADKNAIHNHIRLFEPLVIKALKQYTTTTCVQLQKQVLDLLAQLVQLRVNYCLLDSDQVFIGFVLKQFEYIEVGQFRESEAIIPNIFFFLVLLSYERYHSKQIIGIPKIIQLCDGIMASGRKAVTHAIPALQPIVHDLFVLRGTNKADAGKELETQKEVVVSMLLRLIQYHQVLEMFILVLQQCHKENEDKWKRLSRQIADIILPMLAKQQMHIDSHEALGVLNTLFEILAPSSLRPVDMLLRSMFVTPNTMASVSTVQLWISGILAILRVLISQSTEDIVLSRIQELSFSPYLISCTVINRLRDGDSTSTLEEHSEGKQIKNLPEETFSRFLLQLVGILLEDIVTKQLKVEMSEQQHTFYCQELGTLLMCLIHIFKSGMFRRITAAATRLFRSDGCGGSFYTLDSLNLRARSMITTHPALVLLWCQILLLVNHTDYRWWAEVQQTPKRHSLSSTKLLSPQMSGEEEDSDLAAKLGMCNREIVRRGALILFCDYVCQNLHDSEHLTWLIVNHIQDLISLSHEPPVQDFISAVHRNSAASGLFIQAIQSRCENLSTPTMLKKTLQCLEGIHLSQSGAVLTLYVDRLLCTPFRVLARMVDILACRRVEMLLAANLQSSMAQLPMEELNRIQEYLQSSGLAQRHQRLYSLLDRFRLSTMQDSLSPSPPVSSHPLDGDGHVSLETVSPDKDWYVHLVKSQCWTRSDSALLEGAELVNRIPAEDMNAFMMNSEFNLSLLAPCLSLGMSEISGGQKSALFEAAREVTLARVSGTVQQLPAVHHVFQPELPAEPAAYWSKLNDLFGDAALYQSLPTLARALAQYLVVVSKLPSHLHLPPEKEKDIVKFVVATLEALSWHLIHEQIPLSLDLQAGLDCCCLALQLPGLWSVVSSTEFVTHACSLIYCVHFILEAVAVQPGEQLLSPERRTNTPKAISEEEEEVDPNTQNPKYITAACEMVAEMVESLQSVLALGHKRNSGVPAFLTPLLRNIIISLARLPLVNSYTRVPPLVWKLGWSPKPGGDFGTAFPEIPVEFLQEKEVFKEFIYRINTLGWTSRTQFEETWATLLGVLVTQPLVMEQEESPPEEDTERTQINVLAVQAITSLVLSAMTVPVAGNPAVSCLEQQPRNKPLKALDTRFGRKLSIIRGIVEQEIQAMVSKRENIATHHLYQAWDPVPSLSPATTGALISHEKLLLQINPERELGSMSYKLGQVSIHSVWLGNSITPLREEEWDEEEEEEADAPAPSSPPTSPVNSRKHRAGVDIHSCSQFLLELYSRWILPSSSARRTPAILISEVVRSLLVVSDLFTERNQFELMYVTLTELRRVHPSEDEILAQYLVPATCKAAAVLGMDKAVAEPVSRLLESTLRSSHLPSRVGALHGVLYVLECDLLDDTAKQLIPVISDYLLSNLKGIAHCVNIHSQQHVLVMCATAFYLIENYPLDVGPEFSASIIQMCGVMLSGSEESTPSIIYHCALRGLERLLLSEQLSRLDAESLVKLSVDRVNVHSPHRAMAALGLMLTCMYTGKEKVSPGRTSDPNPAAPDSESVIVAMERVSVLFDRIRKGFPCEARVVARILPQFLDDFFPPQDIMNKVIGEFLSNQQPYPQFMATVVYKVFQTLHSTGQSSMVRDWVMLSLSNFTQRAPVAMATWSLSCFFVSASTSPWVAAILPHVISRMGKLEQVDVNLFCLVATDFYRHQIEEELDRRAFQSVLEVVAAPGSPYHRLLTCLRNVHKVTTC

## CN1CC[C@]23c4c5ccc(O)c4O[C@H]2[C@H](O)C=CC3[C@H]1C5 (stereo partly specified)
[1]
  inhibition: 2.86%
[2]
  score: 1.09
[3]
  rescue above control: -1.93
[4]
  cytochrome c release ratio: 1.03
[5]
  inhibition of aggregation: 32%
[6]
  glutamate uptake change: 6.58%
[7]
  inclusion score: 2
[8]
  aggregation suppression score: 1.13

## C[C@@]1(C(=O)O)CC[C@]2(C)CC[C@]3(C)C4=CC=C5C=C(O)C(=O)C=C5[C@]4(C)CC[C@@]3(C)[C@@H]2C1
[9]
  aggregation ratio: 0.487
[2]
  score: 1.77
[4]
  cytochrome c release ratio: 3.7
[5]
  inhibition of aggregation: 11.8%
[10]
  normalised LDH release: 0.996
[6]
  glutamate uptake change: -13.4%
[8]
  aggregation suppression score: 1.23

## CC[C@@H]1/C=C/C=C/C[C@H](C)[C@@H](O)[C@](C)(O)C(=O)[C@H](C)[C@@H](O)[C@H](C)C(=O)[C@H](C)[C@@H](O)[C@H](C)/C=C/C(=O)O[C@H]2[C@@H](C)[C@@H](CC1)O[C@@]1(CC[C@@H](C)[C@@H](CC(C)O)O1)[C@@H]2C (stereo partly specified)
[11]
  period change: -1.77 h (inactive)

## COc1cc(CCN)ccc1O
[11]
  period change: -0.1 h (inactive)

## CN1C[C@@H](CS(=O)(=O)N(C)C)C[C@@H]2c3cccc4c3c(cn4C)C[C@H]21
[11]
  period change: -0.105 h (inactive)

## CC(CCCC(C)(C)O)NC(C)Cc1ccccc1F (stereo unspecified)
[12]
  z-score: -0.515 (inactive)

## CC1(C)C(C(=O)N2CCC(n3cc(C4CC4)nn3)CC2)C1(C)C
[12]
  z-score: -0.525 (inactive)

## CCN1C[C@]2(C)CC[C@H](O)[C@@]34C5C[C@@H]6[C@@H](OC)C[C@@](O)(C5[C@H]6O)[C@@H](CC23)C14 (stereo partly specified)
[11]
  period change: 0.055 h (inactive)

## CC(O)C(C)OC(=O)[C@@H]1C[C@@H]2c3cccc4c3c(cn4C(C)C)C[C@H]2N(C)C1 (stereo partly specified)
[11]
  period change: 0.035 h (inactive)

## COc1ccc(CCN)cc1O
[11]
  period change: 0.08 h (inactive)

## O=c1[nH]c(=O)n(C2OC(CO)C(O)C2O)cc1F (stereo unspecified)
[13]; at 0.5 µM, stronger effect = higher value
  inhibition: -2.55% (inactive)
[13]; measured here: combination with BGB IC20, at 0.005 µM
  inhibition: -22.7%
[13]; measured here: combination with BGB IC40, at 0.005 µM
  inhibition: -24.2%
[13]; [28]
  inhibition: -0.747%
[13]; measured here: combination with cisplatin, at 0.5 µM, stronger effect = higher value
  inhibition: -21.6%
[13]; measured here: combination with cisplatin, at 5 µM, stronger effect = higher value
  inhibition: 22.1%
[14]; BGB combo, at 5 µM
  inhibition: 98.3%
[14]; at 0.5 µM
  inhibition: 71.5% (inactive)
[14]; cisplatin combo, at 5 µM
  inhibition: 97.9%
[14]; [29]
  inhibition: 69.4%
[14]; [30]
  inhibition: 68.6%
[14]; single agent, at 5 µM
  inhibition: 98.1%
[15]; BGB IC20 combo, at 0.005 µM
  inhibition: 26.6%
[15]; BGB IC40 combo, at 0.005 µM
  inhibition: 32%
[15]; BGB IC40 combo, at 0.05 µM
  inhibition: 86.4%
[15]; at 0.5 µM
  inhibition: -9.47% (inactive)
[15]; cisplatin combo, at 0.05 µM
  inhibition: 86.4%
[15]; cisplatin combo, at 0.5 µM
  inhibition: -24.4%
[15]; cisplatin combo, at 5 µM
  inhibition: -10.9%
[15]; measured here: 5 uM single agent, at 5 µM
  inhibition: -6.81%
[16]; at 0.5 µM
  inhibition: -13.3% (inactive)
[16]; [28]
  inhibition: -3.21%
[16]; [31]
  inhibition: -2.35%
[16]; [32]
  inhibition: 44.8%
[17]; at 0.5 µM
  inhibition: 22% (inactive)
[17]; measured here: with BGB IC20, at 0.5 µM
  inhibition: -3.46%
[17]; measured here: with BGB IC20, at 5 µM
  inhibition: 59.1%
[17]; measured here: with cisplatin IC20, at 0.5 µM
  inhibition: 26.3%
[17]; measured here: with cisplatin IC20, at 5 µM
  inhibition: 57.2%
[17]; single agent, at 5 µM
  inhibition: 76.2%
[18]; at 0.5 µM
  inhibition: -23.1% (inactive)
[18]; measured here: combination with BGB at IC20, at 0.5 µM
  inhibition: -14.1%
[18]; measured here: combination with cisplatin at IC20, at 0.5 µM
  inhibition: -20.6%
[19]; at 0.5 µM
  inhibition: 66.9% (inactive)
[19]; measured here: combo with BGB at IC20, at 0.5 µM
  inhibition: 71.1%
[19]; measured here: combo with cisplatin at IC20, at 0.5 µM
  inhibition: 54%
[20]; at 0.5 µM
  inhibition: 33.5% (inactive)
[20]; measured here: inhibition with BGB combination, at 0.05 µM
  inhibition: -10.9%
[20]; measured here: inhibition with cisplatin combination, at 0.05 µM
  inhibition: 10.1%
[21]; at 0.5 µM
  inhibition: -12.7% (inactive)
[21]; [31]
  inhibition: -4.31%
[21]; [32]
  inhibition: 6.83%
[22]; at 0.5 µM
  inhibition: 45.1% (inactive)
[22]; measured here: BGB combination, at 0.5 µM
  inhibition: 27.6%
[22]; measured here: BGB combination, at 5 µM
  inhibition: 83.1%
[22]; measured here: cisplatin combination, at 0.5 µM
  inhibition: 39.9%
[22]; measured here: cisplatin combination, at 5 µM
  inhibition: 86.1%
[23]; BGB combination, concentration series, at 5 µM
  inhibition: 110%
[23]; at 0.5 µM
  inhibition: 40.6% (inactive)
[23]; cisplatin combination, concentration series, at 5 µM
  inhibition: 118%
[24]; at 0.5 µM
  inhibition: 57.3% (inactive)
[24]; measured here: combo with BGB IC20, at 0.5 µM
  inhibition: 56.2%
[24]; measured here: combo with cisplatin IC20, at 0.5 µM
  inhibition: 38.9%
[25]; at 0.5 µM
  inhibition: -22.9% (inactive)
[25]; cisplatin combination, at 0.5 µM
  inhibition: -18.4%
[25]; cisplatin combination, at 5 µM
  inhibition: -1.49%
[25]; measured here: BGB IC40 combination 0.05 uM, at 0.05 µM
  inhibition: 2.24%
[25]; single agent, at 5 µM
  inhibition: 11.9%
[26]; at 0.5 µM
  inhibition: 33.4% (inactive)
[26]; cisplatin combo, at 5 µM
  inhibition: 75.4%
[26]; measured here: BGB IC40 combination, at 0.05 µM
  inhibition: 14.4%
[26]; [31]
  inhibition: 45.3%
[26]; single agent, at 5 µM
  inhibition: 63.7%
[27]; at 0.5 µM
  inhibition: 82.5% (active)
[27]; [29]
  inhibition: 77.3%
[27]; [30]
  inhibition: 85.1%
[27]; single agent, at 0.05 µM
  inhibition: 57.8%
[27]; single agent, at 5 µM
  inhibition: 99.7%
